Bioassay records from PubChem.
Pf growth 96h: Primary qHTS for delayed death inhibitors of the malarial parasite plastid, 96 hour incubation | Potency, µM (doses to about 28.7 µM), without a hit: at the top dose activity change, negative = inhibition, hits mostly inhibitors | AID 504834, 2011 | 320,000 tested, 6.9% active | P. falciparum luciferase reporter growth, 96 h
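Erythrocytes infected with luciferase-expressing P. falciparum were dispensed at 2% hematocrit and 0.05% parasitemia (final), then incubated with compounds 96 hours at 37 C in 5% CO2. Luminescence after detection reagent addition reported growth.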
HCV inhibitor: qHTS Assay for Inhibitors of Hepatitis C Virus (HCV). Huh7.5.1 HCVcc-Cre infection, luciferase reporter, 44 h. Potency, µM (titrated, usually from 41.8 µM), without a hit: at the highest dose activity change, negative = inhibition, most hits filed as inhibitors. 340,000 tested, 3.4% active. AID 651820, 2012
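Infectious HCVcc-Cre (~0.5 moi) was added to cells just after compound, with cells seeded 4 h earlier at 1,000 per well. Luciferase activity after 44 h culture reported infection; substrate was incubated 15 min at room temperature before reading.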
Pf growth 48h: Primary qHTS for delayed death inhibitors of the malarial parasite plastid, 48 hour incubation. Potency, µM (highest dose often 28.7 µM), inactives show at the highest dose activity change, negative = inhibition, hits mostly inhibitors. 310,000 tested, 5.9% active. P. falciparum luciferase growth in erythrocytes, 48 h. AID 504832, 2011
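Luciferase-expressing P. falciparum in infected erythrocytes (2% hematocrit, 0.1% parasitemia final) in RPMI 1640/0.5% Albumax were exposed to compound for 48 hours at 37 C, 5% CO2; growth read as luminescence.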
AmpC inh no detg: qHTS Inhibitors of AmpC Beta-Lactamase (assay without detergent). AmpC nitrocefin hydrolysis, absorbance 480 nm, 0.0001% Triton. Potency, µM (titrated, usually from 57.1 µM), for the others: at the top dose activity change, negative = inhibition, most hits filed as inhibitors. 330,000 tested, 0.52% active;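 further: plate controls were no compound for no effect and no enzyme for full effect; nearly all actives have a fitted effect of over 20% in size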
Target sequence (P00811 whole entry, looked up): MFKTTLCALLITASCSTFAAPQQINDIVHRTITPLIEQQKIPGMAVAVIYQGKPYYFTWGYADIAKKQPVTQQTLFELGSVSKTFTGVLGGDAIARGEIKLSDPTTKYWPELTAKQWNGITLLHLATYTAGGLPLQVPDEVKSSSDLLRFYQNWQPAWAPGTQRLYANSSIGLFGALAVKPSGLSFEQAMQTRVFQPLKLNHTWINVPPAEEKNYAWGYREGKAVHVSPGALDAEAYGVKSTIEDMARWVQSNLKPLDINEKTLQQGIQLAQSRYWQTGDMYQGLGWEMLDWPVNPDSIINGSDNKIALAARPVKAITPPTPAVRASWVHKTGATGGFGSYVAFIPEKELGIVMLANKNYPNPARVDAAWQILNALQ
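20 mM phosphate pH 7.0 + 0.01% (detergent screen) or 0.0001% Triton X-100; 5.3 nM AmpC reagent; cpd preinc 15 min RT; nitrocefin (800 uM stock) to start; A480 q20 s × 4 min; Activity was normalised to no-enzyme and no-compound control wells.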
AMA1-RON2 inh: qHTS for Inhibitors of AMA1-RON; Towards Development of Antimalarial Drug Lead: Primary Screen. Plasmodium falciparum AMA1 (3D7) - RON2 peptide interaction. AlphaScreen AMA1-biotinylated RON2 peptide binding. Potency, µM (doses to about 58.2 µM), for inactives: at the highest dose activity change, negative = inhibition, most hits filed as inhibitors. 360,000 tested, 0.2% active;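 further: 0% = vehicle wells and -100% = peptide control; nearly all actives have a fitted effect of over 45% in size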
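AMA1 (3D7) with his tag at 25 nM final met compounds first, then biotinylated RON2 peptide at 25 nM; detection used donor plus acceptor beads, 10 µg/mL apiece, read by AlphaScreen after 30 min at room temperature.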
AmpC inh detg: qHTS Inhibitors of AmpC Beta-Lactamase (assay with detergent); P00811; AmpC hydrolysis of nitrocefin, absorbance 480 nm, 0.01% Triton; Potency, µM (top dose mostly 114 µM), inactives show at the top dose activity change, negative = inhibition, actives largely listed as inhibitors; 370,000 tested, 0.041% active;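 further: 0% = no-compound wells and -100% = no-enzyme wells; nearly all actives have a fitted effect of over 25% in size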
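20 mM phosphate pH 7.0 + 0.01% (detergent screen) or 0.0001% Triton X-100; 5.3 nM AmpC reagent; cpd preinc 15 min RT; nitrocefin (800 uM stock) to start; A480 q20 s × 4 min; Activity was normalised to no-enzyme and no-compound control wells.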
Active calls of the source: *; ? = inconclusive; / = no result given; [ ] = remark or other dose. An excerpt weighted towards active compounds, which were near 11% of everything screened. The call rests on the fitted dose curve; in most records, active means well fitted curve in the direction sought with a large enough effect; inconclusive means small, poorly fitted or top-dose-only effect, or another doubt; inactive means no such curve, though single readings can be large; an effect the other way counts as inactive or inconclusive. Unless noted, on the % scale 0 is the no-effect control and ±100 the full control effect; potency means the concentration at half of the fitted maximal effect.

SMILES | Pf growth 96h | HCV inhibitor | Pf growth 48h | AmpC inh no detg | AMA1-RON2 inh | AmpC inh detg
O=C(O)CC1NC(=O)N(c2ccccc2)C1=O (stereo unspecified) | 2.62µM* | ? | 8.4% | -15.2% | / | 1.7%
COc1cccc(CNC(=O)CSc2nc3ccccc3nc2Cc2ccc(C)cc2)c1OC | / | / | / | / | / | 11.7%
O=C(O)c1ccc(/C=C2\SC(=Nc3ccccc3)N(c3ccccc3)C2=O)cc1 | 0.294µM* | 10.7% | -13.6% | -23.7% | -0.7% | 2.0%
O=C(Nc1nnc(Cc2ccccc2)s1)c1ccccc1 | ? | 2.9% | 84.5% | 0.8% | 2.0% | 0.6%
Cc1ccc(NC(=O)c2c(NC(=O)c3ccco3)sc3c2CCC(C(C)(C)C)C3)c(C)c1 (stereo unspecified) | / | / | / | / | / | 0.1%
O=C(Nc1ccc(F)cc1F)C1CCN(c2ncccn2)CC1 | / | / | / | / | / | 7.0%
CCC/C=C(\CCC)C(NS(=O)(=O)c1ccc(C(F)(F)F)cc1)c1ccccc1 (stereo unspecified) | 7.38µM* | -0.7%[8.37 µM] | 9.28µM* | ? | / | -13.5%
Cc1ccc(C[n+]2cc(-c3ccc(Cl)cc3)n3c2CCC3)cc1 | 0.415µM* | -24.7% | 1.04µM* | 15.4% | -2.6% | -14.0%
CN(C)S(=O)(=O)N1CCC(n2nccc2NC(=O)CCCc2ccccc2)CC1 | 5.22µM* | 1.3% | ? | 14.1% | -6.7% | -1.2%
COc1cccc(NC(=O)N2C3CCCC2CC(NC(=O)C2CC2)C3)c1 (stereo unspecified) | 1.47µM* | 10.8% | -21.4% | -5.0% | 10.1% | 5.6%
O=C(c1cnn2c(C(F)F)cc(C3CC3)nc12)N1CCc2ccccc2C1 | 23.7% | 8.91µM* | -23.0% | 11.4% | 5.5% | ?
CNC(=S)N1N=C(c2ccc(Br)cc2)CC1c1ccc(OC)cc1 (stereo unspecified) | 10.4µM* | 10µM* | -26.9% | -5.9% | 33.5% | -14.1%
CCOc1ccccc1NC(=O)c1oc2ccccc2c1NC(=O)C1CC1 | ? | -23.0% | ? | -15.6% | 19.9% | 3.9%
CCc1c(C)nc2nncn2c1Nc1ccc(C)c(F)c1 | / | / | / | / | / | 15.4%
COc1ccccc1NC(=O)Nc1ccc(-n2ccc(C(F)(F)F)n2)cc1 | ? | 5.62µM* | ? | -24.7% | -3.8% | -1.3%
CN(CC(=O)Nc1ccccc1Br)C(=O)c1ccc(-c2ccc(Cl)cc2)o1 | ? | / | ? | 59.8% | -6.0% | -7.5%
COc1ccc(NC(=O)CSc2nc(-c3ccc(OC)cc3)[nH]c2-c2ccc(OC)cc2)cc1 | / | / | / | / | / | -2.0%
CCc1noc(C)c1C(=O)N1CCN(c2ccc([N+](=O)[O-])cc2)CC1 | / | / | / | / | -5.4% | /
Oc1ccc(C(c2nnnn2CCc2ccccc2)N2CCN(c3nc4ccccc4s3)CC2)cc1 (stereo unspecified) | ? | 12.6µM* | ? | -22.8% | 70.4% | -13.8%
CC(=O)NC1(c2ccccc2)CCN(Cc2nnnn2C(C)(C)C)CC1 | 11.7µM* | -11.5% | 5.3% | -12.7% | -10.4% | 9.5%
CCOC(=O)N1CCC(NC(=O)CCCN2C(=O)CSc3ncccc32)CC1 | 43.2% | 4.3% | -2.5% | / | 29.2% | 0.1%
CCCCc1nc2ccccc2c(NC(=O)CNC(C)(C)C)c1CCC | -24.6% | ? | -22.6% | / | -7.3% | -1.3%
COc1ccc(C2CC(=O)C3=C(C2)NC(C)=C(C#N)C3c2ccc(N(C)C)cc2)cc1 (stereo unspecified) | 10.2% | 12.6% | 6.57µM* | 13.3% | -10.3% | 7.8%
COc1cc2c(cc1NC(=O)COc1ccccc1OC)oc1ccccc12 | 0.0% | ? | 36.2% | -23.7% | -5.3% | 2.0%
COCCNC(=S)N(CCc1c(C)[nH]c2ccc(OC)cc12)Cc1ccco1 | 244.9% | ? | 9.28µM* | -2.8% | -8.7% | -4.0%
SMILES | Pf growth 96h | HCV inhibitor | Pf growth 48h | AmpC inh no detg | AMA1-RON2 inh | AmpC inh detg
Cc1cc(C)c(/C=C/c2onc(C)c2S(=O)(=O)N2CCC(C(=O)NCC(C)c3ccccc3)CC2)c(C)c1 (stereo unspecified) | / | / | / | / | / | -4.0%
O=C(CCCN1C(=O)/C(=C/c2cccc(Br)c2)SC1=S)Nc1ccccn1 | ? | 11.2µM* | ? | -26.6% | -16.8% | -5.2%
COc1ccccc1CC(=O)Nc1ccc(-c2noc(COc3ccc(Br)cc3)n2)cc1 | -20.0% | -26.0% | / | -21.9% | 2.4% | -0.8%
O=C(Nc1ccc(F)cc1)C1CCN(c2nc3ccccc3nc2C(F)(F)F)CC1 | / | / | / | / | / | 0.3%
COC(=O)c1[nH]c2cc(OC)ccc2c1NC(=O)CCN1CCCC(C)(C)C1 | 1.65µM* | ? | 1.3% | -25.0% | -10.4% | 0.9%
CC(=O)c1ccc(NC(=O)C2CCCNC2=O)cc1 (stereo unspecified) | 5.22µM* | -5.2% | 15.1% | -19.0% | 0.0% | -0.9%
Clc1ccc(-c2nn3c(-c4ccccc4)nnc3s2)cc1 | ? | 0.6% | 44.5% | -15.7% | 12.8% | 9.9%
O=C(COc1ccc(Cl)cc1)NCc1nnc(SCC(=O)c2ccccc2)o1 | 4.15µM* | ? | -6.0% | -0.7% | 7.6% | 2.5%
COc1cc2nc(N3CCN(C(=O)[C@H]4COc5ccccc5O4)CC3)nc(N)c2cc1OC | 3.7µM* | 10.4% | 3.7µM* | 12.8% | -15.5% | -3.6%
O=C(NCC(c1ccco1)S(=O)(=O)c1cccs1)c1c(F)cccc1F (stereo unspecified) | / | / | / | / | / | -0.4%
N=C1C(c2nc3ccccc3s2)=C(O)CN1NC(=O)c1ccccc1[N+](=O)[O-] | 2.5% | 1.4% | 52.6% | -4.2%[2.29 µM] | -0.1% | 0.0%
CCN(CC)S(=O)(=O)c1cc(NC(=O)Cn2cnc3ccccc3c2=O)ccc1C | / | 11.2µM* | -19.0% | -15.9% | -11.4% | 3.4%
COc1ccc(CN(C)CC(O)COC(c2ccc(OC)cc2)c2ccc(OC)cc2)cc1 (stereo unspecified) | ? | ? | 13.1µM* | 77.3% | -9.4% | 0.0%
O=C(CN(Cc1ccccc1Cl)C(=O)c1ccc(CN2CCOCC2)o1)NCc1ccccc1 | 6.57µM* | 6.7% | -14.4% | 95.2% | 27.9% | -11.4%
Cc1nc(Nc2ccc(Cl)c(Cl)c2)sc1C(=O)Nc1ccccc1 | ? | 8.91µM* | ? | -32.1% | -10.4% | ?
CCOc1ccccc1NC(=O)CSc1nnc(-c2cnccn2)n1C | 1.85µM* | -7.0% | -0.6% | -0.7% | -12.1% | -6.3%
COc1ccc(C2c3c(n(C)c4ccccc34)C(=O)N2CC(=O)Nc2cccc(Cl)c2C)cc1 (stereo unspecified) | / | / | / | / | / | 8.3%
Cc1ccc(S(=O)(=O)N2CCOCC2)cc1C(=O)NCc1cccnc1 | / | 3.1% | 11.6% | -17.3% | 6.4% | -2.4%
Cc1ccc(-c2nc(S(=O)(=O)c3ccc(C)cc3)c(SCC(=O)c3ccccc3)o2)cc1 | / | / | / | / | / | -1.1%
